# DAX1 inh-1 = DAX1 (NR0B1) inhibitors, primary screen, cell-based, HEK293, Gal4-DAX1, luciferase luminescence. HEK293 Gal4-DAX1 luciferase reporter. inhibition, % at 6.75 µM. 340,000 compounds, 0.99% hits;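 active = inhibition above the mean over all tested compounds plus 3 SD, cut at about 4.2% in these data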;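 also: inhibition shows as a rise in luminescence from relieved DAX1 repression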
# Target sequence (P51843 207-470 limits assumed): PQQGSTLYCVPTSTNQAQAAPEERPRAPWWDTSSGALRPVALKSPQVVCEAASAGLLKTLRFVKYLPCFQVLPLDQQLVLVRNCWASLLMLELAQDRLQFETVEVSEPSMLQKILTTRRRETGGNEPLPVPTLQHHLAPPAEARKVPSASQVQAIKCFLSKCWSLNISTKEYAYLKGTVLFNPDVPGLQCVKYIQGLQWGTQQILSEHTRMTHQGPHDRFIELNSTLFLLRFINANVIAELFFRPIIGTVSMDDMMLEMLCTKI
# hcDAF12 agonist = H. contortus DAF-12 nuclear receptor activators, primary screen, cell-based, luminescence, HEK293, lit1-tk-luc reporter; activation, % at 6.8 µM; 370,000 compounds, 1.4% hits; AID 652067, 2013; HEK293 hcDAF-12 lit1-tk-luc reporter; 0% DMSO, 100% Δ7-dafachronic acid;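 active = activation above the mean of all tested compounds plus 3 SD, cut at about 5.5% in these data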
# hgDAF12 agonist = H. glycines DAF-12 receptor agonists, primary screen, cell-based, luminescence, HEK293, GAL4 fusion, UAS-luciferase; activation, % at 6.8 µM; 370,000 compounds, 1.8% hits; Nuclear hormone receptor DAF-12 (Heterodera glycines), GAL4 fusion; AID 687014, 2013; HEK293 GAL4-hgDAF12 UAS-luciferase reporter, agonist luminescence; normalized to butyrate control;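 active = activation above a cutoff set at the mean of all screened compounds plus 3 SD, cut at about 10% in these data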
# ssDAF12 agonist = S. stercoralis DAF-12 nuclear receptor activators, primary screen, cell-based, luminescence, HEK293, GRIP1 co-expression, lit1-tk-luc; Nuclear hormone receptor DAF-12 (Strongyloides stercoralis); HEK293 ssDAF-12/GRIP1 lit1-tk-luc reporter; % of 3 µM dafachronic acid response; activation, % at 6.8 µM; 370,000 compounds, 1% hits;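 active = activation above the mean over all tested compounds plus 3 SD, cut at about 0.9% in these data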
# DAX1 inh-2 = DAX1 (NR0B1) inhibitors on StAR promoter, primary screen, cell-based, luminescence, SF-1 (NR5A1), full-length DAX-1; HEK293T StAR-luciferase reporter, SF-1/DAX-1 repression relief; inhibition, % at 6.8 µM; 370,000 compounds, 1.1% hits;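 active = inhibition above the mean over all tested compounds plus 3 SD, cut at about 3.6% in these data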;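 also: higher inhibition means more luminescence from relief of DAX-1 repression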
# DAX1 conf = DAX1 (NR0B1) inhibitors relieving SF-1 repression, confirmation, cell-based, luminescence, HEK293T, full-length DAX-1, SF-1 activated StAR promoter; HEK293T StAR-promoter luciferase reporter, SF-1/DAX-1 repression; inhibition, % at 6.8 µM; 2,400 compounds, 87% hits; shares compounds with DAX1 inh-2;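 active = inhibition above the average of every tested compound plus 3 SD, cut at about 3.8% in these data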
# SF1 AF2mut Luc = StAR reporter signal changes without DAX1, counter-screen for DAX1 inhibitor project, cell-based, luminescence, AF-2 mutant SF-1, transactivation; inhibition, % at 6.8 µM; shares compounds with DAX1 inh-2; 2,400 compounds, 78% hits; HEK293 StAR-luciferase, SF-1 AF2 mutant;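 active = inhibition above the mean of all tested compounds plus 3 SD, cut at about 3% in these data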
# LXR ag = LXR agonists, Gal4 luciferase reporter, confirmation, counter-screen for hcDAF-12 agonist project, cell-based, luminescence, HEK293, H. contortus campaign; shares compounds with hcDAF12 agonist; HEK293 Gal4-LXR tk-luc reporter, 24 h; normalized: DMSO 0%, positive control 100%; activation, % at 6.8 µM; 3,400 tested, under 10 active;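 active = mean percent activation of the reporter above a cutoff set as the average over tested compounds plus their standard deviation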
# Target sequence (P55055 whole entry, looked up, the tested form may be a part): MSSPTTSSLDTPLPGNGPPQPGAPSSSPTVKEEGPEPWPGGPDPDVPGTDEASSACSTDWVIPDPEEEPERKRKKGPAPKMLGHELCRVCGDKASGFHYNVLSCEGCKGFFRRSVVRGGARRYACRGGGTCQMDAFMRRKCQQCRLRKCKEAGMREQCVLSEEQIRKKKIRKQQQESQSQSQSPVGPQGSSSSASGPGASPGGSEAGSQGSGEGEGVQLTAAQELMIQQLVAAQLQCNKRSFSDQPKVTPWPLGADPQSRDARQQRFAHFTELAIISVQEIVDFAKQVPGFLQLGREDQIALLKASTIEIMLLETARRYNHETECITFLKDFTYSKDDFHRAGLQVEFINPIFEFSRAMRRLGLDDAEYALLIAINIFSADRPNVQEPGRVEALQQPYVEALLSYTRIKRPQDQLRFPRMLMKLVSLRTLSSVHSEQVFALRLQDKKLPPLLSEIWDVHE
# hcDAF12 ag = H. contortus DAF-12 receptor agonists, confirmation, cell-based, luminescence, HEK293, lit1-tk-luc, triplicate; activation, % at 6.8 µM; shares compounds with hcDAF12 agonist; HEK293 hcDAF-12 lit1-tk-luc reporter; % of Δ7-dafachronic acid response; 3,400 compounds, 61% hits;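 active = mean activation across triplicate tests above the threshold derived from the earlier primary screen, cut at about 5.5% in these data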
# hgDAF12 ag = H. glycines DAF-12 receptor agonists, confirmation, cell-based, luminescence, HEK293, GAL4-LBD fusion | shares compounds with hgDAF12 agonist | HEK293 GAL4-hgDAF12 luciferase reporter, agonist mode; percent of butyrate response | activation, % at 6.8 µM | 3,300 compounds, 80% hits | AID 743050, 2013;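 active = mean activation over triplicate wells above the hit cutoff derived from the earlier primary screen, cut at about 11% in these data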
# LXRb DAF12 ctr = LXR agonists, Gal4 luciferase reporter, confirmation, counter-screen for hgDAF-12 agonist project, cell-based, luminescence, HEK293, H. glycines campaign; shares compounds with hgDAF12 agonist; 24 h; activation, % at 6.8 µM; 3,300 tested, under 10 active; AID 743051, 2013;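 active = mean activation of the triplicate above a set limit carried over from the primary screen, none filed active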
# Numbers stand for hits; i = inactive; nt = no result shown. Only some compounds are listed: those with a hit (about 4.1% of all), similar ones and a draw of the others.
SMILES,DAX1 inh-1,hcDAF12 agonist,hgDAF12 agonist,ssDAF12 agonist,DAX1 inh-2,DAX1 conf,SF1 AF2mut Luc,hgDAF12 ag,LXRb DAF12 ctr,others
CCn1cnc2cc(NCc3nc4ccccc4n3C)ccc21,i,15,18,1.1,5.9,10,4.8,13,i,LXR ag=i;hcDAF12 ag=7.5
COC(=O)CSc1nc2cc(OC)ccc2cc1C#N,4.3,8.2,15,i,3.8,nt,nt,23,i,LXR ag=i;hcDAF12 ag=7.8
CN(C)c1ccc(C=Cc2cnccn2)cc1,i,i,18.3,i,6.7,16.2,9.8,16.0,i,
COc1cc(OC)c(OC)cc1C=Cc1ccc2ccccc2n1,i,i,i,i,i,nt,nt,nt,nt,
CCOc1ccc(/C=N/Nc2ccccn2)cc1OC,i,i,16,i,6.7,8.3,4.4,13,i,
CC(=O)c1ccc(Nc2ccc(-c3ccccc3F)nn2)cc1,i,i,18.3,i,4.7,13.7,6.8,18.9,i,
CCN1CCN(c2ccc(NC(=O)c3ccco3)cc2Cl)CC1,i,i,i,i,i,nt,nt,nt,nt,
Cc1cc(-c2cn3ccccc3n2)c(C)n1-c1ccccc1,i,5.7,14,i,4.6,17,5.4,i,i,
O=C(Nc1cccc(Cl)c1)c1cnccn1,i,i,i,i,i,nt,nt,nt,nt,
C/C(=N\NC(=O)c1ccccn1)c1ccc(C(=O)O)s1,nt,i,22,i,5.2,i,i,11,i,
O=C(Nc1ccccc1O)c1ccc(NS(=O)(=O)c2cccc3cccnc23)cc1,18.2,19.4,83.5,2.3,53.9,90.8,38.4,89.4,i,LXR ag=i;hcDAF12 ag=13.2
O=C(c1cc(-c2cccc(O)c2)on1)N1CCCCC1,i,6.9,21.9,i,8.8,14.0,7.1,14.3,i,LXR ag=i;hcDAF12 ag=i
CCOC(=O)c1ccc(NC(=S)Nc2ccc(C)cc2)cc1,i,i,i,i,i,nt,nt,nt,nt,
C=CCN1C(=O)[C@@H](CC(=O)NCCC(C)C)[C@]2(C(=O)OCC)CCCCC/C=C/12,nt,i,i,i,i,nt,nt,nt,nt,
CC(O)(c1cccnc1)c1nc(-c2ccc3ccccc3c2)cs1 (stereo not given),nt,i,i,i,i,nt,nt,nt,nt,
COC(=O)[C@]12C[C@H](CC(=O)NCCc3ccccc3OC)C(=O)N(Cc3cccc4ccccc34)C1=C[C@H](C(C)(C)C)O[C@@H]2C,nt,i,i,i,i,nt,nt,nt,nt,
CCNC(=S)NNC(=O)c1cc(-c2ccc(OCC)cc2)nc2ccccc12,i,9.0,15.8,1.3,7.7,16.7,8.6,25.3,i,LXR ag=i;hcDAF12 ag=11.7
COc1cccc(NC(=S)N(CCC(C)C)C(C)c2ccncc2)c1 (stereo not given),i,i,i,i,i,nt,nt,nt,nt,
CN(C)c1ccc(-c2nnc(-c3cccs3)o2)cc1,4.4,i,19.8,i,5.8,14.5,5.9,16.8,i,
O=C(CSc1nnc(-c2cccc(Cl)c2)n1Cc1ccco1)c1ccc(F)cc1,nt,i,i,i,i,nt,nt,nt,nt,
Cc1cccc(C)c1OCc1cc(C(=O)N2CCC[C@H]2C(N)=O)no1,i,i,i,i,i,nt,nt,nt,nt,
COc1ccc(CCN(Cc2cccs2)S(=O)(=O)c2ccc(C)c(C)c2)cc1OC,nt,i,i,i,i,nt,nt,nt,nt,
O=c1c2ccccc2nnn1CCc1ccccc1,i,7.1,16,i,10.0,12,6.4,15,i,LXR ag=i;hcDAF12 ag=7.8
COc1ccc(COc2cccc(C=O)c2)cc1,i,i,i,i,i,nt,nt,nt,nt,
COc1ccc(C)c2sc(=NC(=O)c3cccc(N4C(=O)CCC4=O)c3)n(C)c12,i,i,i,i,i,nt,nt,nt,nt,
SMILES,DAX1 inh-1,hcDAF12 agonist,hgDAF12 agonist,ssDAF12 agonist,DAX1 inh-2,DAX1 conf,SF1 AF2mut Luc,hgDAF12 ag,LXRb DAF12 ctr,others
COc1ccc(NC(=O)C2(C)CCN2Cc2csc3ccccc23)cc1OC (stereo not given),nt,i,i,i,i,nt,nt,nt,nt,
COc1ccc2c(c1)CN1CN(Cc3ccc(F)cc3)S(=O)(=O)CC21 (stereo not given),nt,i,i,i,i,nt,nt,nt,nt,
COc1cccc(N/C=C/C(=O)c2ccc(Cl)cc2)c1,i,7.1,19.9,i,6.1,17.2,6.6,22.3,i,LXR ag=i;hcDAF12 ag=8.7
C=CCN1[C@@H](C)COc2cc(N3CCSCC3)ccc2S1(=O)=O,nt,i,i,i,i,nt,nt,nt,nt,
Cc1csc(SCc2nnc(-c3ccccc3Br)o2)n1,i,i,15.7,i,6.5,14.2,8.2,17.1,i,
COc1ccc2oc(C(=O)Nc3nc(C)cs3)c(C)c2c1,i,9.9,20.8,1.1,6.9,10.4,6.6,20.0,i,LXR ag=i;hcDAF12 ag=12.3
O=C(Nc1ccc(N2CCCC2)c(Cl)c1)c1ccccc1F,i,i,22,i,5.1,14,4.8,16,i,
CC(C)(C)NC(=O)[C@@H]1CN(Cc2cccnc2)CCN1C[C@@H](O)C[C@@H](Cc1ccccc1)C(=O)N[C@H]1c2ccccc2C[C@H]1O,i,i,i,i,i,nt,nt,nt,nt,
O=C(CN1C(=O)NC2(CCCCCC2)C1=O)Nc1ccc(OC(F)(F)F)cc1,i,i,i,i,i,nt,nt,nt,nt,
C/C(=N\NC(=O)c1nn(C)c(C)c1Br)c1ccc(NC(=O)c2ccoc2C)cc1,i,8.5,19.9,i,5.5,i,i,i,i,LXR ag=i;hcDAF12 ag=i

# Compound activity from PubChem.
